Results filed as inconclusive are left out. Calls of active or inactive are those of the source. The calls were made as follows, unless noted: active = hit-call score of the fitted dose curve at least 0.9, where 1 is the maximum; inactive = score below 0.9.
Assays:
[1] = CCTE_Harrill_HTTr_Viability_MCF7: CCTE's 6-hour Cell Viability Assessment for the High-Throughput Transcriptomics (HTTr) Platform, in MCF-7 cells cultured in DMEM + 10% fetal bovine serum, Harrill Lab (AID 2284010)
How it was run: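 Membrane integrity was scored by high-content imaging of propidium iodide dye exclusion after a 6 h exposure across an eight-point dilution series. Data were fitted bidirectionally relative to DMSO as negative control and baseline.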

[2] = CCTE_Harrill_HTTr_Apoptosis_MCF7: CCTE's 6-hour Apoptosis Assessment for the High-Throughput Transcriptomics (HTTr) Platform, in MCF-7 cells cultured in DMEM + 10% fetal bovine serum, Harrill Lab (AID 2284011)
How it was run: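 High-content imaging of CellEvent Caspase 3/7 Green signal follows a six-hour exposure, with eight concentrations per chemical. MCF-7 cells grown in DMEM plus 10% fetal bovine serum; activity fitted in both directions against DMSO.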

[3] = CCTE_Harrill_HTTr_CellCount_MCF7: CCTE's Cell Proliferation Assessment for the High-Throughput Transcriptomics (HTTr) Platform, Harrill Lab (AID 2284012; active = hit-call score of the fitted dose curve at least 0.9, where 1 is the maximum;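 also: cells exposed to compound for six hours; intended direction is loss of nuclei count meaning fewer cells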)
How it was run: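 MCF-7 cells were exposed for 6 h to an eight-point dilution series; Hoechst-labeled nuclei were counted by high content imaging. Curves were fitted bidirectionally against DMSO as negative control and baseline, with signal loss indicating reduced cell count.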

[4] = CCTE_Shafer_MEA_acute_burst_number: CCTE's Neural Acute Assay for Single-Electrode Bursts, Shafer Lab (AID 2284013)
How it was run: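 Rat cortical cultures, DIV 13/15; 40 min baseline, then 40 min with compound 0.03-40 uM, 37 C. Spikes: 300-5000 Hz band-pass, threshold 8x rms noise. Readout = % change in single-electrode bursts vs baseline, loss-of-signal fit.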

[5] = CCTE_Shafer_MEA_acute_burst_duration_mean: CCTE's Neural Acute Assay for Mean Burst Duration, Shafer Lab (AID 2284014);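 also: hits are decreases in mean burst duration relative to DMSO controls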
How it was run: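 Primary rat cortical neurons on 16-electrode MEA wells, treated on DIV 13 or 15 with compound (0.03-40 uM; ≥3 wells each). 40-min baseline and 40-min exposure recordings at 37 C; percent change in mean burst duration per well versus DMSO.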

[6] = CCTE_Shafer_MEA_acute_per_burst_spike_number_mean: CCTE's Neural Acute Assay for Average Number of Spikes Per Burst, Shafer Lab (AID 2284015);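 also: hits are decreases in mean spikes per burst versus baseline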
How it was run: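 Read-out: percent change in mean spikes per burst, each well's post-exposure 40-min recording versus its own 40-min baseline. Rat cortical cultures, DIV 13 or 15, compounds 0.03-40 uM; DMSO is negative control, loss-of-signal fitting.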

[7] = CCTE_Shafer_MEA_acute_interburst_interval_mean: CCTE's Neural Acute Assay for Mean Interburst Interval, Shafer Lab (AID 2284016);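 also: percent change of mean interburst interval versus each well's own pre-dose baseline; curves fitted for decrease in interburst interval relative to DMSO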
How it was run: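 Rat cortical cultures, DIV 13/15; 20 min equilibration, 40 min baseline, compound 0.03-40 uM, 40 min re-recording, 37 C. Spikes detected at 8x rms noise (300-5000 Hz band-pass). Endpoint: % change in interburst interval, fitted in loss direction vs DMSO.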

[8] = CCTE_Shafer_MEA_acute_burst_percentage_mean: CCTE's Neural Acute Assay for Percentage of Spikes in a Burst, Shafer Lab (AID 2284017);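 as to AC50: curve fitted for loss of signal so potency reflects decreased burst percentage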
How it was run: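 Rat cortical cultures, DIV 13/15, 37 C. Spikes detected at 8x rms noise (300-5000 Hz band-pass). Burst spikes/total spikes averaged across electrodes per well; % change post- vs pre-treatment (40 min each), loss-of-signal fit vs DMSO.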

[9] = CCTE_Shafer_MEA_acute_burst_percentage_std: CCTE's Neural Acute Assay for Standard Deviation of Burst Percentage, Shafer Lab (AID 2284018);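 also: fitted in the negative direction so actives lower burst percentage SD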
How it was run: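 Primary rat cortical neurons on 16-electrode MEA wells were recorded 40 min at baseline (DIV 13 or 15), then 40 min after compound (0.03-40 uM), at 37 C. Well value is SD across electrodes of spikes-in-bursts/total spikes; endpoint is percent change, DMSO-referenced.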

[10] = CCTE_Shafer_MEA_acute_per_network_burst_spike_number_mean: CCTE's Neural Acute Assay for Average Number of Spikes in a Network Burst, Shafer Lab (AID 2284019);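 as to AC50: curve fitted for loss of signal so actives reduce spikes per network burst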
How it was run: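 Primary rat cortical neurons on 16-electrode MEA wells, DIV 13 or 15, 37 C; 40-min baseline then 40-min recording with compound (0.03-40 uM). Spikes per network burst (total spikes/number of bursts) expressed as percent change from baseline, DMSO reference.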

O=C(Nc1ccccc1)c1ccccc1O
outcome [1]: inactive
outcome [2]: inactive
outcome [3]: inactive

Cc1cc(C)c(C)cc1C
outcome [1]: inactive
outcome [2]: inactive
outcome [3]: inactive

CCCCC(CC)COC(=O)c1ccccc1O (stereo unspecified)
outcome [1]: inactive
outcome [2]: inactive
outcome [3]: inactive
outcome [4]: inactive
outcome [5]: inactive
outcome [6]: inactive
AC50 [7]: 7.5 µM (active)
outcome [8]: inactive
outcome [9]: inactive
outcome [10]: inactive

O=C(Nc1cccc(C(F)(F)F)c1)c1cc(Br)cc(Br)c1O
outcome [1]: inactive
outcome [2]: inactive
outcome [3]: inactive

CCOC(=O)c1ccccc1C(=C1C=C(Br)C(=O)C(Br)=C1)c1cc(Br)c(O)c(Br)c1
outcome [1]: inactive
outcome [2]: inactive
outcome [4]: inactive
outcome [5]: inactive
outcome [6]: inactive
outcome [7]: inactive
outcome [8]: inactive
outcome [9]: inactive
outcome [10]: inactive

CC1(C)O[C@@H]2C[C@H]3[C@@H]4C[C@H](F)C5=CC(=O)C=C[C@]5(C)[C@@]4(F)[C@@H](O)C[C@]3(C)[C@]2(C(=O)CO)O1
outcome [1]: inactive
outcome [2]: inactive
outcome [3]: inactive

CN1C(=O)N(C)C(O)C1O (stereo unspecified)
outcome [4]: inactive
outcome [5]: inactive
outcome [6]: inactive
outcome [7]: inactive
outcome [8]: inactive
outcome [9]: inactive
outcome [10]: inactive

CCO[Si](C)(OCC)OCC
outcome [4]: inactive
outcome [5]: inactive
outcome [6]: inactive
outcome [7]: inactive
outcome [8]: inactive
outcome [9]: inactive
outcome [10]: inactive

Nc1ncn([C@@H]2O[C@H](CO)[C@@H](O)[C@H]2O)c(=O)n1
outcome [1]: inactive
outcome [2]: inactive
outcome [3]: inactive
AC50 [4]: 0.0142 µM (active)
outcome [5]: inactive
AC50 [6]: 5 µM (active)
AC50 [7]: 7.71 µM (active)
AC50 [8]: 8.06 µM (active)
AC50 [9]: 15 µM (active)
AC50 [10]: 0.992 µM (active)

c1c[nH]cn1
outcome [1]: inactive
outcome [2]: inactive
outcome [3]: inactive

CCCCCC/C=C\CCCCCCCC(=O)O
outcome [1]: inactive
outcome [2]: inactive
outcome [3]: inactive

— PubChem BioAssay (EPA / NIEHS)
